{"source": "PubChem BioAssay (NCATS)", "note": "Results filed as inconclusive are left out. A number with no mark means an inactive call. Active and inactive are the calls of the source. Calls follow the shape of the full dose curve."}
{"target": "Thyroid hormone receptor beta (Homo sapiens) (UniProt P10828)", "sequence (P10828 whole entry, looked up)": "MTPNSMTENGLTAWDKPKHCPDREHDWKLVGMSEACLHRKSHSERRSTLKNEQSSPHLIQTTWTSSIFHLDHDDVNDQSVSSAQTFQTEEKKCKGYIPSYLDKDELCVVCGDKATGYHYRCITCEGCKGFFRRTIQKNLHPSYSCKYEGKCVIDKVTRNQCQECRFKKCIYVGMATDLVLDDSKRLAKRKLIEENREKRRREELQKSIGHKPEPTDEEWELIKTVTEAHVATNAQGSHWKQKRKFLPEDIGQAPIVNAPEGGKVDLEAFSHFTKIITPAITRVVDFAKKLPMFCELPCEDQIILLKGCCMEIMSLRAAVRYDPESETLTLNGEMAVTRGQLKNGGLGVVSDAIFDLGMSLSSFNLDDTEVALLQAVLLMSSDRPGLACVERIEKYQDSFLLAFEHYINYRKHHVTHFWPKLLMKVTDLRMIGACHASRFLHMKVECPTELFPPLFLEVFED", "test": "qHTS assay for small molecule agonists of thyroid hormone receptor beta signaling (AID 588545)", "conditions": "TR-UAS-bla GripTite HEK 293, beta-lactamase ratio, agonist mode, 18 h, percent of T3 response, DMSO as zero; series mostly up to 76.7 µM; activation: at the top concentration", "text": "NIH Chemical Genomics Center [NCGC]\nU.S. Environmental Protection Agency [EPA]\nNational Institutes of Environmental Health Sciences [NIEHS]\nNational Toxicology Program [NTP]\nThyroid hormone receptor (TR) belongs to nuclear hormone receptor superfamily. There are two subtypes for TR: TR-alpha and TR-beta. TR-beta plays a major role in regulating plasma cholesterol levels and it mediates the biological activities of thyroid hormone. Screening environmental chemicals on TR-beta signaling will provide important information for the mechanism of compound action.\nNCGC Assay Protocol Summary\nUsing a beta-lactamase reporter-gene under control of the TR response element, a cell-based assay [GeneBLAzer TR-UAS-bla-GripTite assay developed by Invitrogen] was used to measure TR-beta signaling in agonist mode. TR-UAS-bla-GripTite HEK 293 cells were used with assay medium containing 2% charcoal/dextran FBS, 0.1 mM NEAA and 1 mM sodium pyruvate. The assay was performed in clear bottom black Greiner 1536-well plates. T3 was used as a positive control in the screen. Library compounds were measured for their ability to stimulate the reporter gene activity. Compounds were screened in a titration series in 1536-well format. The fluorescence intensity (405 nm excitation, 460/530 nm emission) was measured using an EnVision plate reader. Data was normalized relative to T3 control (10 nM, 100%), and DMSO only wells (basal, 0%). Concentration-response titration points for each compound were fitted to the Hill equation yielding concentrations of half-maximal stimulation (EC50) and maximal response (efficacy) values.\nqHTS protocol for TR-beta beta-lactamase assay in agonist mode\n[Step] [Parameter] [Value] [Description]\n1. Reagent; 6 uL; 2500 cells/well\n2. Incubation; 37 C for 4 hrs\n- Dose response; start 3.8 uM, 1:3 dilutions, duplicates in first column\n- Two columns of each 10 and 0.4 nM (finals) concentrations.\n5. Incubation; 37 C for 18 hrs\n6. Detection reagent; 1 uL of CCF4-dye\n7. Incubation; RT for 2 hrs\n8. Detection; Fluorescence; Envision plate reader", "units": {"activation": "%"}}
{"molecule": "CNC(=O)N(c1ccccc1)c1ccccc1", "activation": -14}
{"molecule": "Cc1ccc(C)c(O)c1", "activation": 1.74}
{"molecule": "C=C(C)C(N)=O", "activation": -45.2}
{"molecule": "Nc1ccc(Cl)cc1[N+](=O)[O-]", "activation": -0.422}
{"molecule": "COc1ccccc1[N+](=O)[O-]", "outcome": "inactive"}
{"molecule": "COCCOC(=O)c1ccccc1C(=O)OCCOC", "activation": -20}
{"molecule": "CC(=O)c1nccs1", "activation": -2.04}
{"molecule": "CNc1ccc([N+](=O)[O-])cc1", "activation": -46.6}
{"molecule": "Cc1cc(C)c(N)cc1C", "activation": -10.5}
{"molecule": "CN(C)c1cccc(O)c1", "activation": 0.574}
{"molecule": "CC(=O)c1ccccn1", "activation": -8.1}
{"molecule": "O=C1OC(=O)c2c(Cl)c(Cl)c(Cl)c(Cl)c21", "activation": 3.47}
{"molecule": "CCCCC=O", "activation": -3.59}
{"molecule": "O=[N+]([O-])c1c(Cl)cc(Cl)cc1Cl", "activation": 5.33}
{"molecule": "NC(=O)CCCCC(N)=O", "activation": -2.32}
{"molecule": "CC(CCl)OC(C)CCl", "note": "(stereo not given)", "activation": 1.24}
{"molecule": "BrC(Br)C(Br)Br", "activation": -4.26}
{"molecule": "CCOCCOCC", "activation": -11.3}
{"molecule": "C/C=C(/C)C#N", "activation": -9.88}
{"molecule": "CC1CCC2CC1C2(C)C", "note": "(stereo not given)", "activation": -5.02}
{"molecule": "CN(C)CCCCl", "activation": -12.5}
{"molecule": "C/C(C=O)=C/c1ccccc1", "activation": -7.67}
{"molecule": "NC(N)=S", "activation": -13.4}
{"molecule": "Cc1c(C(=O)O)cccc1[N+](=O)[O-]", "activation": 1.42}
{"molecule": "CC(C)=CCC/C(C)=C/C=O", "outcome": "inactive"}
{"molecule": "CC1=C(/C=C/C(C)=C/C=C/C(C)=C\\C=O)C(C)(C)CCC1", "activation": -8.77}
{"molecule": "C=C(C)C(=O)OC", "activation": 1.92}
{"molecule": "CC(C)CO", "activation": -12.4}
{"molecule": "CCC=O", "activation": -9.64}
{"molecule": "O=C(O)CNC(=O)c1ccc(CO)o1", "activation": -44.5}
{"molecule": "Cc1ccc(C)o1", "activation": -12.8}
{"molecule": "CC(=O)c1ccc([N+](=O)[O-])cc1", "activation": -18.1}
{"molecule": "O=[N+]([O-])c1cc(C(F)(F)F)ccc1Cl", "activation": -9.3}
{"molecule": "COC(=O)CCCC(=O)OC", "activation": -18.9}
{"molecule": "Cc1cccc(C)c1", "activation": -8.51}
{"molecule": "CCCC(C)CO", "note": "(stereo not given)", "activation": -3.54}
{"molecule": "Nc1cccc2c(=O)[nH][nH]c(=O)c12", "activation": 0.467}
{"molecule": "CCC(=O)/C=C/C1C(C)=CCCC1(C)C", "note": "(stereo not given)", "activation": -36.9}
{"molecule": "O=C1CCCCC1", "activation": -5.31}
{"molecule": "Cc1ccccc1C#N", "activation": -20.5}
